Counter-ions that a name gives are not always drawn. ± gives the standard deviation of the averaged measurements.
How the values were obtained:
DLD1 [1] = assay: cell viability (CellTiter-Glo) relative to plate median (fraction of plate median); higher = more viable cells; conditions: 10 µM, treatment time 24 h
Method in brief: (§1)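 Reporter and viability luminescence were measured in colorectal cancer cells stably carrying lentiviral TCF/Wnt firefly luciferase reporters. The cells were exposed to kinase inhibitor library compounds at a final 10 µM for 24 h, starting 24 h after seeding in 384-well plates. Each well was normalised to the plate median (webcellHTS2, additive, no log transformation), and two independent replicates were averaged.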

HCT116 [2] = assay: as above; conditions: 10 µM; treatment time 24 h; reporter: TCF4/Wnt
Method in brief: as §1

SW480 [3] = assay: as above; conditions: 10 µM; treatment time 24 h; reporter: 7TFP
Method in brief: as §1

DLD1 [4] = assay: TCF/Wnt firefly luciferase reporter signal relative to plate median (fraction of plate median); higher = higher Wnt reporter signal; conditions: 10 µM, treatment time 24 h
Method in brief: as §1

HCT116 [5] = assay: as above; conditions: 10 µM; treatment time 24 h; reporter: TCF4/Wnt
Method in brief: as §1

SW480 [6] = assay: as above; conditions: 10 µM; treatment time 24 h; reporter: 7TFP
Method in brief: as §1

Row | SMILES | cell viability (DLD1 [1]; reporter: 7TFP) | cell viability (DLD1 [1]; reporter: TCF4/Wnt) | cell viability (HCT116 [2]) | cell viability (SW480 [3]) | TCF/Wnt firefly luciferase reporter signal (DLD1 [4]; reporter: 7TFP) | TCF/Wnt firefly luciferase reporter signal (DLD1 [4]; reporter: TCF4/Wnt) | TCF/Wnt firefly luciferase reporter signal (HCT116 [5]) | TCF/Wnt firefly luciferase reporter signal (SW480 [6])
1 | CCN(CC)CCCCNc1ncc2cc(-c3cc(OC)cc(OC)c3)c(NC(=O)NC(C)(C)C)nc2n1 | 0.835 ± 0.052 | 1.01 ± 0.028 | 1.055 ± 0.0071 | 1.1 ± 0.071 | 0.702 ± 0.073 | 0.698 ± 0.073 | 0.781 ± 0.058 | 1.04 ± 0.18
2 | CCS(=O)(=O)N1CC(CC#N)(n2cc(-c3ncnc4[nH]ccc34)cn2)C1 | 1.025 ± 0.0071 | 1.02 ± 0.021 | 1.22 ± 0.092 | 0.943 ± 0.0014 | 1.09 ± 0.16 | 0.764 ± 0.18 | 0.974 ± 0.11 | 0.985 ± 0.021
3 | COc1cc2ncnc(Nc3ccc(F)c(Cl)c3)c2cc1OCCCN1CCOCC1 [Gefitinib (Iressa)] | 0.913 ± 0.069 | 0.968 ± 0.021 | 0.961 ± 0.052 | 0.917 ± 0.03 | 1.005 ± 0.0071 | 0.812 ± 0.18 | 0.76 ± 0.24 | 1.02 ± 0.039
4 | Cc1cc(C(C)Nc2ccccc2)c2nc(N3CCOCC3)cc(=O)n2c1 (stereo not given) | 0.997 ± 0.13 | 0.909 ± 0.04 | 1.115 ± 0.0071 | 0.909 ± 0.071 | 1.15 ± 0.11 | 1.21 ± 0.05 | 1.15 ± 0.092 | 0.679 ± 0.3
5 | O=C(NCc1ccccc1)c1csc(Nc2ccncn2)n1 [Thiazovivin] | 1.14 ± 0.085 | 1.13 ± 0.071 | 1.16 ± 0.021 | 1.145 ± 0.0071 | 1.13 | 0.78 ± 0.18 | 1.78 ± 0.028 | 1.205 ± 0.0071
6 | CNC(=O)c1cc(COc2nnc(Nc3ccc(Cl)cc3)c3ccoc23)ccn1 [Telatinib (BAY 57-9352)] | 1.13 ± 0.23 | 0.987 ± 0.033 | 1.05 ± 0.079 | 0.972 ± 0.024 | 1.32 ± 0.05 | 1.09 ± 0.13 | 1.08 ± 0.25 | 1.08 ± 0.14
7 | Cc1ccc(NC(=O)c2cccc(N(C)C)c2)cc1NC(=O)c1ccc(O)cc1 | 1.11 ± 0.16 | 1.095 ± 0.0071 | 1.23 ± 0.11 | 0.907 ± 0.033 | 1.07 ± 0.092 | 1.12 ± 0.014 | 1.04 ± 0.035 | 0.955 ± 0.092
8 | CC(C)NC[C@@H](C(=O)N1CCN(c2ncnc3c2[C@H](C)C[C@H]3O)CC1)c1ccc(Cl)cc1 | 0.947 ± 0.031 | 1.1 ± 0.021 | 0.917 ± 0.0092 | 1.04 ± 0.042 | 0.922 ± 0.029 | 0.951 ± 0.31 | 1.08 ± 0.27 | 0.999 ± 0.016
9 | Cc1ccc(NC(=O)c2ccc(CN3CCN(C)CC3)cc2)cc1Nc1nc(-c2cccnc2)cs1 [Masitinib (AB1010)] | 0.896 ± 0.073 | 1 ± 0.037 | 0.969 ± 0.037 | 0.993 ± 0.053 | 0.821 ± 0.019 | 1.25 ± 0.078 | 0.632 ± 0.1 | 1.01 ± 0.071
10 | COc1cc(Nc2ncc3c(n2)-c2ccc(Cl)cc2C(c2c(F)cccc2OC)=NC3)ccc1C(=O)O [MLN8237 (Alisertib)] | 0.987 ± 0.047 | 0.95 ± 0.067 | 0.954 ± 0.12 | 0.943 ± 0.014 | 1.08 ± 0.014 | 1.16 ± 0.16 | 1.01 ± 0.12 | 0.974 ± 0.066
11 | O=C(Cc1ccc(-c2ccc(OCCN3CCOCC3)cc2)cn1)NCc1ccccc1 | 0.891 ± 0.0014 | 1.005 ± 0.0071 | 0.745 ± 0.26 | 1.145 ± 0.0071 | 0.57 ± 0.038 | 0.908 ± 0.26 | 0.171 ± 0.0021 | 0.791 ± 0.047
12 | COc1ccc(-c2ccc3c(N4CCOCC4)nc(N4C[C@@H](C)O[C@@H](C)C4)nc3n2)cc1CO | 0.938 ± 0.074 | 0.878 ± 0.041 | 0.842 ± 0.076 | 1.18 ± 0.021 | 0.392 ± 0.059 | 0.597 ± 0.019 | 0.432 ± 0.24 | 0.812 ± 0.29
13 | N=C(N)NC(=N)NCCc1ccccc1 [Phenformin hydrochloride] | 1.185 ± 0.0071 | 1.06 ± 0.057 | 1.21 ± 0.18 | 0.923 ± 0.086 | 1.26 ± 0.12 | 1.21 ± 0.27 | 1.3 ± 0.51 | 1.17 ± 0.21
14 | COc1ccc(-c2cc3c(C)nc(N)nc3n([C@H]3CC[C@H](OCCO)CC3)c2=O)cn1 | 0.889 ± 0.028 | 0.944 ± 0.028 | 0.68 ± 0.15 | 1.1 ± 0.099 | 0.348 ± 0.096 | 0.533 ± 0.056 | 0.591 ± 0.039 | 0.725 ± 0.043
15 | Cn1c(=O)c(F)c(Nc2ccc(I)cc2F)c2c(=O)n(C[C@@H](O)CO)cnc21 | 1.24 ± 0.05 | 1.2 | 0.9705 ± 0.0035 | 1.18 ± 0.035 | 1.66 ± 0.057 | 1.61 ± 0.62 | 1.31 ± 0.42 | 2.19 ± 0.11
16 | O=c1c(O)c(-c2ccc(O)c(O)c2)oc2cc(O)cc(O)c12 [Quercetin (Sophoretin)] | 1.19 ± 0.035 | 1.02 ± 0.046 | 1.23 ± 0.092 | 0.92 ± 0.013 | 1.07 ± 0.014 | 1.04 ± 0.035 | 1.16 ± 0.071 | 0.978 ± 0.073
17 | Cc1ccc(Nc2nccc(N(C)c3ccc4c(C)n(C)nc4c3)n2)cc1S(N)(=O)=O [Pazopanib HCl] | 1.11 ± 0.23 | 1.03 ± 0.073 | 1.065 ± 0.0071 | 0.846 ± 0.018 | 1.125 ± 0.0071 | 1.06 ± 0.19 | 1.14 ± 0.028 | 0.931 ± 0.087
18 | C[C@H](NC(=O)/C(C#N)=C/c1cccc(Br)n1)c1ccccc1 | 0.579 ± 0.082 | 0.529 ± 0.0085 | 0.183 ± 0.0028 | 0.899 ± 0.0057 | 0.041 ± 0.011 | 0.057 ± 0.015 | 0.0323 ± 0.02 | 0.0234 ± 0.012
19 | Cc1[nH]nc2ccc(-c3cncc(OC[C@@H](N)Cc4ccccc4)c3)cc12 | 1.02 ± 0.18 | 1.17 ± 0.05 | 0.755 ± 0.036 | 1.19 ± 0.099 | 0.51 ± 0.029 | 0.189 ± 0.021 | 0.196 ± 0.047 | 0.822 ± 0.042
20 | COc1ccc2c3n(c(=NC(=O)c4cccnc4)nc2c1OC)CCN3 | 1.005 ± 0.0071 | 0.944 ± 0.026 | 0.958 ± 0.028 | 1.04 ± 0.042 | 0.858 ± 0.13 | 1.05 ± 0.1 | 1.12 ± 0.13 | 0.67 ± 0.33

Source: the supplement of paper PMC6522484
